The source of these data is PubChem BioAssay (EPA / NIEHS).

SMILES strings stand for the structures. “And” between values parts separate entries of the source, which are not always exact repeats. Identical values can stand only once. Results filed as inconclusive are left out. The source made the active and inactive calls. Rule for the calls, unless noted: active = hit-call score of the fitted dose curve at least 0.9, where 1 is the maximum; inactive = score below 0.9.

Test [1] concerns the target Paired box protein Pax-6 (Homo sapiens) (UniProt P26367). Nature of the test: ATG_Pax6_CIS: Attagene CIS-FACTORIAL HepG2 Assay for human Paired Box 6 (PAX6) (AID 2282956). Particulars: HepG2 CIS-FACTORIAL PAX6 reporter transcription, RNA readout; actives raise or lower the signal. An outline of the steps:
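After twenty-four hours of chemical exposure, transfected HepG2 cells are harvested for RNA. Cis-promoter reporter transcripts are amplified, fluorescently labelled and sized by capillary electrophoresis, with gain and loss of signal scored against DMSO.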

Test [2] can be described thus: ATG_PXRE_CIS: Attagene CIS-FACTORIAL HepG2 Assay for human Pregnane X Receptor Element (PXRE) (AID 2282957). The settings on record: HepG2 Attagene CIS-FACTORIAL PXRE reporter, mRNA; actives raise or lower the signal. The gist of the method: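 Transfect HepG2 with MRTUs (cis promoter elements); dose chemical, incubate 24 h; isolate RNA, RT with oligo(dT), PCR, 6-FAM label, HpaI cut, CE. Gain/loss fit vs DMSO.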

Test [3] in a line: ATG_PPRE_CIS: Attagene CIS-FACTORIAL HepG2 Assay for human Peroxisome Proliferator-activated Response Element (PPRE) (AID 2282958). The settings on record: HepG2 PPRE cis-element reporter, Attagene transcription factor profiling; actives raise or lower the signal. An outline of the steps: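 HepG2, transient MRTU transfection (cis promoter elements, endogenous TFs). 24 h dosing. RNA → oligo(dT) RT → PCR → 6-FAM primer extension → HpaI digest → CE. Bidirectional fit vs DMSO.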

Test [4] can be described thus: ATG_RORE_CIS: Attagene CIS-FACTORIAL HepG2 Assay for human RAR-related Orphan Receptor Element (RORE) (AID 2282959). Particulars: HepG2 Attagene cis-factorial RORE reporter, mRNA; actives raise or lower the signal. The gist of the method: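 Transient MRTU transfection of human HepG2 liver cells (FuGene 6); 24 h compound exposure; TriZol RNA, oligo(dT) RT, PCR, FAM labeling, HpaI cut, CE fragment analysis. DMSO = negative control/baseline.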

Test [5] in a line: ATG_Sox_CIS: Attagene CIS-FACTORIAL HepG2 Assay for human SRY-box transcription factor (SOX) (AID 2282960). Particulars: HepG2 Attagene cis-factorial SOX reporter, mRNA; actives raise or lower the signal. An outline of the steps: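 Endogenous factor activity in human liver HepG2 cells carrying transfected cis-regulated reporter units. RNA taken 24 h post-dose, reverse-transcribed, PCR-amplified and sized by capillary electrophoresis. Gain or loss of signal fitted relative to DMSO.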

Test [6] concerns the target Transcription factor Sp1 (Homo sapiens) (UniProt P08047). Nature of the test: ATG_Sp1_CIS: Attagene CIS-FACTORIAL HepG2 Assay for human Specificity Protein 1 (Sp1) (AID 2282961). The settings on record: HepG2 Sp1 cis-reporter transcription, actives raise or lower the signal. An outline of the steps:
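Transient MRTU-transfected HepG2, 24 h compound exposure. Total RNA → oligo(dT) RT → PCR of reporter → 6-FAM primer extension → HpaI digest → CE. Endpoint fitted both directions vs DMSO.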

Test [7] is described as follows: ATG_SREBP_CIS: Attagene CIS-FACTORIAL HepG2 Assay for human Sterol Regulatory Element Binding (SREBP) (AID 2282962). The settings on record: HepG2 Attagene cis-factorial SREBP reporter, mRNA; actives raise or lower the signal. The gist of the method: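 Twenty-four hours after chemical dosing of transfected HepG2 cultures, reporter RNA was converted to cDNA, amplified, end-labelled with 6-FAM and resolved by capillary electrophoresis. Responses were fitted relative to DMSO.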

In test [8] the target is Signal transducer and activator of transcription 3 (Homo sapiens) (UniProt P40763). Nature of the test: ATG_STAT3_CIS: Attagene CIS-FACTORIAL HepG2 Assay for human Signal Transducer and Activator of Transcription 3 (STAT3) (AID 2282963). Particulars: HepG2, Attagene cis-factorial STAT3 reporter transcription; actives raise or lower the signal. An outline of the steps: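 After a 24 h compound incubation, total RNA from MRTU-transfected HepG2 cells was converted to cDNA and reporter sequences PCR-amplified, labelled and profiled by capillary electrophoresis. Gain and loss of signal were referenced to DMSO.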
Signal transducer and activator of transcription 3 (Homo sapiens), sequence (P40763 whole entry, looked up): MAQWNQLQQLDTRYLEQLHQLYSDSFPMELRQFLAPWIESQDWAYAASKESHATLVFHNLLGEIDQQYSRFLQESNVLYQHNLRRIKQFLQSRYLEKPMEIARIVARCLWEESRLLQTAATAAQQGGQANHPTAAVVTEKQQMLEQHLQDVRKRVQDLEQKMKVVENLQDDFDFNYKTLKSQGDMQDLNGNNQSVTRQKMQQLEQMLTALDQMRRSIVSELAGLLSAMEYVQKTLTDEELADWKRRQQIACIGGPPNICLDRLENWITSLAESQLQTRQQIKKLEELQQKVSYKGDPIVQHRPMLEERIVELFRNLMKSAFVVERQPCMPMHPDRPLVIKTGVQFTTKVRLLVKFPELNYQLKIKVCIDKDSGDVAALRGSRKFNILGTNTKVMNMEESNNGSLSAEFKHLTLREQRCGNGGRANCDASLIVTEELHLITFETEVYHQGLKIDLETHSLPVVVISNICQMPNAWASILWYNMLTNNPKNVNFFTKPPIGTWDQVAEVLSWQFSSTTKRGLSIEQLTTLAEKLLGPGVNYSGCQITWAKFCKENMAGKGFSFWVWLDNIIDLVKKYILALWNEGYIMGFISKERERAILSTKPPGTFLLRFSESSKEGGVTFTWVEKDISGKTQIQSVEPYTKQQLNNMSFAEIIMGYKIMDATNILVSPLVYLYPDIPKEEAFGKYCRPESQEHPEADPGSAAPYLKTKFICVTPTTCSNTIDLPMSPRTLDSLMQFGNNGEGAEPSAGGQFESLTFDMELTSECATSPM

Test [9] in a line: ATG_TA_CIS: Attagene CIS-FACTORIAL HepG2 Assay for human TA Basal Promoter (AID 2282964). Particulars: HepG2 Attagene CIS-factorial TA basal promoter reporter; actives raise or lower the signal. The gist of the method:
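Read-out: fluorescent reporter-transcript fragments resolved by capillary electrophoresis after RT-PCR and HpaI digestion. Source: HepG2 cells carrying transiently transfected multi-reporter cis constructs, treated 24 h. Endpoint fitted bidirectionally relative to DMSO.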

A short description of test [10]: ATG_TCF_b_cat_CIS: Attagene CIS-FACTORIAL HepG2 Assay for human T-Cell-Factor with beta-catenin (TCF/b-cat) (AID 2282965). Particulars: HepG2 TCF/beta-catenin cis-reporter transcription, actives raise or lower the signal. The gist of the method: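 Endogenous transcription factor activity is captured through cis-promoter reporter constructs transiently introduced into human HepG2 liver cells. Induced reporter mRNA is measured after 24 h and fitted bidirectionally relative to DMSO.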

The nature of test [11]: ATG_TAL_CIS: Attagene CIS-FACTORIAL HepG2 Assay for human TAL Basal Promoter (AID 2282966).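 Note: background control endpoint measuring basal TAL promoter reporter mRNA not a specific factor.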 Particulars: HepG2 Attagene cis-factorial TAL promoter reporter; actives raise or lower the signal. An outline of the steps: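 Fluorescence of labelled reporter cDNA fragments, resolved by capillary electrophoresis, gave the readout. Human HepG2 liver cells carried transiently transfected cis-element reporter units and were treated for 24 hours; activity was fitted bidirectionally against DMSO.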

The nature of test [12]: ATG_TGFb_CIS: Attagene CIS-FACTORIAL HepG2 Assay for human Transforming Growth Factor (TGF) (AID 2282967). Particulars: HepG2 Attagene CIS TGFb reporter, mRNA transcription; actives raise or lower the signal. An outline of the steps: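 Transient MRTU transfection of HepG2 (FuGene 6). Dose 24 h. TriZol RNA, oligo(dT) RT, PCR, 6-FAM primer extension, HpaI cut, CE. Bidirectional fit, DMSO = baseline.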

Test [13] in a line: ATG_VDRE_CIS: Attagene CIS-FACTORIAL HepG2 Assay for human Vitamin D Receptor Element (VDRE) (AID 2282968). Particulars: HepG2 VDRE cis-reporter transcription, actives raise or lower the signal. An outline of the steps:
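In transiently transfected HepG2 liver cells, gain or loss of reporter mRNA after 24 h exposure is scored relative to DMSO, using fluorescence detection by capillary electrophoresis of RT-PCR products.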

The target of test [14] is X-box-binding protein 1 (Homo sapiens) (UniProt P17861). The test is described as follows: ATG_Xbp1_CIS: Attagene CIS-FACTORIAL HepG2 Assay for human X-box Binding Protein 1 (XBP1) (AID 2282972). The settings on record: HepG2 XBP1 cis-element reporter, Attagene multiplex; actives raise or lower the signal. The gist of the method:
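After a 24-hour chemical exposure of HepG2 cells carrying cis-regulated reporters, reporter mRNA levels are assessed. Quantification uses RT-PCR, 6-FAM labelling and capillary electrophoresis. Gain- or loss-of-signal is fitted against DMSO.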

A short description of test [15]: ATG_M_19_TRANS: Attagene TRANS-FACTORIAL HepG2 Assay for M19 Transcription Factor (Internal Marker) (AID 2282974; active = hit-call score of the fitted dose curve at least 0.9, where 1 is the maximum). The settings on record: HepG2 Attagene TRANS-FACTORIAL M19 internal marker reporter. An outline of the steps: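 Fluorescence of 6-FAM-labelled reporter cDNA fragments, separated by capillary electrophoresis, served as the readout. These derived from HepG2 cells carrying transfected GAL4-UAS reporter units after 24 h dosing, with DMSO as negative control.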

Test [16] deals with Estrogen-related receptor gamma (Homo sapiens) (UniProt P62508). The test is described as follows: ATG_ERRg_TRANS: Attagene TRANS-FACTORIAL HepG2 Assay for human Estrogen-Related Receptor gamma (ERRg) (AID 2282977; active = hit-call score of the fitted dose curve at least 0.9, where 1 is the maximum;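 note: hits increase reporter signal over DMSO so potencies reflect activators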). The settings on record: HepG2 Attagene TRANS reporter, ERRg transactivation. The gist of the method: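 Transient HepG2 transfectants, 24 h compound exposure, GAL4-UAS reporter mRNA by RT-PCR/6-FAM labelling/capillary electrophoresis; positive direction vs DMSO.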
Estrogen-related receptor gamma (Homo sapiens), sequence (P62508 whole entry, looked up, the tested form may be a part): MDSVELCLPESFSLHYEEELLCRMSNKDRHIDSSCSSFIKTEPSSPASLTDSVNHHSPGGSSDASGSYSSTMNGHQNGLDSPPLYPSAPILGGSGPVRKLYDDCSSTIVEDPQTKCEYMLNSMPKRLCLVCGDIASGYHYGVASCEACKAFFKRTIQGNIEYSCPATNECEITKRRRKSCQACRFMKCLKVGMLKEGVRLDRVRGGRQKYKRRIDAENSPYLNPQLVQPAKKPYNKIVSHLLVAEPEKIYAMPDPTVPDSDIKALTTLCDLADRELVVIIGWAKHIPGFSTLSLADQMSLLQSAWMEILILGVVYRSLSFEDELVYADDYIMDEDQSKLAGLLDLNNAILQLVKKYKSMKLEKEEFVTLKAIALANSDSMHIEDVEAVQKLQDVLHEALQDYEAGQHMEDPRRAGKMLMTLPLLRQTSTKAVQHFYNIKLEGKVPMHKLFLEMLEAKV

Test [17] addresses Steroid hormone receptor ERR1 (Homo sapiens) (UniProt P11474). Nature of the test: ATG_ERRa_TRANS: Attagene TRANS-FACTORIAL HepG2 Assay for human Estrogen-Related Receptor alpha (ERRa) (AID 2282971; active = hit-call score of the fitted dose curve at least 0.9, where 1 is the maximum). Particulars: HepG2 Attagene TRANS reporter, ERRa transactivation. The gist of the method:
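Reporter transcript induction was quantified by RT-PCR and capillary electrophoresis of FAM-labelled, HpaI-cut products after 24 h treatment of HepG2 cells carrying transiently transfected GAL4-UAS reporter units and an exogenous ERRa-Gal4 fusion; activity scored as increase over DMSO.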

A short description of test [18]: ATG_GAL4_TRANS: Attagene TRANS-FACTORIAL HepG2 Assay for GAL4 (Internal Marker) (AID 2282976; active = hit-call score of the fitted dose curve at least 0.9, where 1 is the maximum). Particulars: HepG2 Attagene TRANS GAL4 internal marker reporter. An outline of the steps: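 First, HepG2 cells were transfected with reporter units under GAL4-UAS control. Next, they were treated with chemical for 24 h. Finally, RNA was reverse-transcribed, PCR-amplified, FAM-labelled and resolved by capillary electrophoresis, with induction scored against DMSO.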

In test [19] the target is Estrogen receptor (Homo sapiens) (UniProt P03372). The test is described as follows: ATG_ERa_TRANS: Attagene TRANS-FACTORIAL HepG2 Assay for human Estrogen Receptor alpha (ERa) (AID 2282970; active = hit-call score of the fitted dose curve at least 0.9, where 1 is the maximum). Particulars: HepG2 Attagene TRANS ERa GAL4 reporter, mRNA. An outline of the steps: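 Human liver HepG2, transient transfection of multiple GAL4-UAS reporter units; TRANS format (exogenous NR-Gal4 chimera). 24 h dosing. Readout: reporter mRNA, RT-PCR, 6-FAM primer extension, HpaI digest, capillary electrophoresis. Positive direction vs DMSO.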
Estrogen receptor (Homo sapiens), sequence (P03372 whole entry, looked up, the tested form may be a part): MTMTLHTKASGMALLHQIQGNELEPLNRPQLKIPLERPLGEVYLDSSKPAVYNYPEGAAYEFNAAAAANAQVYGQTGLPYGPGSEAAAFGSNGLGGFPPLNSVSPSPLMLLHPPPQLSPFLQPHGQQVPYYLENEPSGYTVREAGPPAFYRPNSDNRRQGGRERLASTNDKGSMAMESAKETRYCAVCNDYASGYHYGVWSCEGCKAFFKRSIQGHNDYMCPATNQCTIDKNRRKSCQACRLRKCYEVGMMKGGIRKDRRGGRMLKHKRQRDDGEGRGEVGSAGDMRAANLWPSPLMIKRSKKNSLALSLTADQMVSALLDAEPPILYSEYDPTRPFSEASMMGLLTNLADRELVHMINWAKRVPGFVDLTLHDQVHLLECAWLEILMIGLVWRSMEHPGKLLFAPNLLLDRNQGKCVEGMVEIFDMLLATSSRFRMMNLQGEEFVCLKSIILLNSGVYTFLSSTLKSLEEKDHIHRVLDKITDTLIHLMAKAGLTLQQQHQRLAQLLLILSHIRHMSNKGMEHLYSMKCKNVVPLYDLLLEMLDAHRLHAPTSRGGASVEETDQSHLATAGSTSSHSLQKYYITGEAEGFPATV

Paired box protein Pax-6 (Homo sapiens), sequence (P26367 whole entry, looked up): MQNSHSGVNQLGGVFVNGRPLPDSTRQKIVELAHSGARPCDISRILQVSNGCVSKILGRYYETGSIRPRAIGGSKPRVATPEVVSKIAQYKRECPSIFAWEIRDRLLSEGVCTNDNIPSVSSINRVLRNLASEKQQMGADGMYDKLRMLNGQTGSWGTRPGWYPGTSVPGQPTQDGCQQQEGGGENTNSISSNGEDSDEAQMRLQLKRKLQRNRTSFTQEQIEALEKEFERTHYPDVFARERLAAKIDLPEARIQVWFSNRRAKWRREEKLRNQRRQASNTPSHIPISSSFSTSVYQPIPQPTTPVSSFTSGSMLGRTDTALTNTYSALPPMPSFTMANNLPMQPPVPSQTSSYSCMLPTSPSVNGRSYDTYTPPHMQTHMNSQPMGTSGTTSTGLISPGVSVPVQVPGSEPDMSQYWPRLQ
Transcription factor Sp1 (Homo sapiens), sequence (P08047 whole entry, looked up): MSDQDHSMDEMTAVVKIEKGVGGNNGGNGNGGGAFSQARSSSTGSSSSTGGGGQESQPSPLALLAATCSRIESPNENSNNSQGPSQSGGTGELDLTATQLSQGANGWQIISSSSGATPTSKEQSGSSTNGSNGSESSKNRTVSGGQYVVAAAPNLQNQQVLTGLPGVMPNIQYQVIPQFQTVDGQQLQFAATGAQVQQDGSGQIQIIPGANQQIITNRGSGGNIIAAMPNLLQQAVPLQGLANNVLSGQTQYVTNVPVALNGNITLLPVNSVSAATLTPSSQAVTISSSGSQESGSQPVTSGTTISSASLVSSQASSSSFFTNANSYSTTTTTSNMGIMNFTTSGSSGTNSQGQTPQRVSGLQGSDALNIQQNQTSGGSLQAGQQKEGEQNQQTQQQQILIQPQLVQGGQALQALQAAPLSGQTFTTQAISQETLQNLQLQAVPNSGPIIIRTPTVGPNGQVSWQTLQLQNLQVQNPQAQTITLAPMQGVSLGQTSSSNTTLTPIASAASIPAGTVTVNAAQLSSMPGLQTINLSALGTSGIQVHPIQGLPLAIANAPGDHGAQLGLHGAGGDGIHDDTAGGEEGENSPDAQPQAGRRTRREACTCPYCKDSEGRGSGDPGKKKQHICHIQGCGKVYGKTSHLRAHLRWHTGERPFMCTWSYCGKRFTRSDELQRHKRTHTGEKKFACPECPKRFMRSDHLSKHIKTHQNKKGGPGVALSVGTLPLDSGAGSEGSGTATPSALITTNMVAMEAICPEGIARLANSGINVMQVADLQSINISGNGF
X-box-binding protein 1 (Homo sapiens), sequence (P17861 whole entry, looked up): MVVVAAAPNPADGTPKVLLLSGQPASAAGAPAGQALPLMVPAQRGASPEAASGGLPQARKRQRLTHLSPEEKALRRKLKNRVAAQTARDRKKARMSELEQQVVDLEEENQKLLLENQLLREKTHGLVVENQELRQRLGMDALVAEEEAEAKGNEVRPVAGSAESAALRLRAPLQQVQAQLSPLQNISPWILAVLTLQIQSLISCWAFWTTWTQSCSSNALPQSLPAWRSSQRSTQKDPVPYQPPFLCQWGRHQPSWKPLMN
Steroid hormone receptor ERR1 (Homo sapiens), sequence (P11474 whole entry, looked up, the tested form may be a part): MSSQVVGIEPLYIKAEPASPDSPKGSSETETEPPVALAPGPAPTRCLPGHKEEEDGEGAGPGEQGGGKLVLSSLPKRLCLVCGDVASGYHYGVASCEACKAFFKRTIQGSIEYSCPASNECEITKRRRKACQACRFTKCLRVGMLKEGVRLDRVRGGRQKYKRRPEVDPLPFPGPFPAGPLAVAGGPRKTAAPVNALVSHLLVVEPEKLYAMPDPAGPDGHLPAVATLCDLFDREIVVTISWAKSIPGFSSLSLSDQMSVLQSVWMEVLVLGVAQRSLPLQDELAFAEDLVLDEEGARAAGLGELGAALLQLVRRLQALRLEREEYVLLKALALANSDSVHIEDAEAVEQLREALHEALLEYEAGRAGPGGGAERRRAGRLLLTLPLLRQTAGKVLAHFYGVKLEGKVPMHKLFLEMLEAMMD

In the case of `Cc1cc2c(cc1C(F)(F)F)N(C(=O)Nc1ccc(Oc3cccnc3C)nc1)CC2`, the call in [1], in [2], in [3], in test [4], in test [5] and in test [6] was inactive. For the same molecule, the outcome in test [7], in test [8], in test [9], in test [10], in [11] and in [12] was inactive. For the same molecule, the result in test [13], in [14], in test [15] and in test [16] was inactive.
For `Cc1ccc(C(C)C)cc1`, the molecule was called inactive in test [1], in [2], in [3], in [4], in test [5] and in test [6]. For the same molecule, the call in [7], in [8], in [9], in test [10], in [11] and in test [12] was inactive. The molecule was called inactive in test [13] and in [14].
In general, AC50 refers to the midpoint of the concentration-response curve, whichever way the signal moves. For the molecule `CC1(C)NC(=O)N(c2ccc([N+](=O)[O-])c(C(F)(F)F)c2)C1=O`, the outcome in [1], in test [4], in [5], in [6], in [7] and in [8] was inactive. The molecule was called inactive in test [9], in test [10], in test [11], in test [12], in test [13] and in test [17]. Moreover, the result in [14], in test [15], in test [18] and in [16] was inactive. Besides, the AC50 in test [2] is 27.5 µM (active) and 6.9 µM (active) and 27.3 µM (active).
For `CCN(Cc1cccnc1)C(=O)c1cccc(Cl)c1[C@]1(C)C(=O)N(Cc2ccc(OC)cc2OC)c2ccc(Cl)cc21`, the AC50 in test [1] is 3.83 µM (active); in test [2], 143 nM (active); in test [4], 2.74 µM (active); in test [7], 3.23 µM (active); in test [9], 4.5 µM (active); in test [10], 5.44 µM (active). Besides, the AC50 was 1.42 µM (active) in test [13] and 4.01 µM (active) in test [14]. The outcome in test [3], in [5], in test [6], in [8], in test [11] and in test [12] was inactive. For the same molecule, the molecule was classed as inactive in test [18].
Regarding `O=C=NCCCCCCN=C=O`, the molecule was called inactive in test [1], in [2], in test [3], in test [4], in test [5] and in test [6]. The call in [7], in test [8], in test [9], in test [10], in test [11] and in [12] was inactive. Also, the outcome in [13], in test [19], in test [14], in test [15] and in test [18] was inactive.
In the case of `O=C1O[C@H]([C@@H](O)CO)C(O)=C1O`, the outcome in [1], in [3], in test [4], in test [5], in test [6] and in test [7] was inactive. The call in test [8], in [9], in test [10], in test [11], in test [12] and in test [14] was inactive. The molecule was called inactive in test [15] and in test [18]. Further, the half-maximal activity concentration (AC50) in test [2] was 184 µM (active) and 54.4 µM (active).
